Bioassay records as filed in PubChem BioAssay.
A selection: hits, their analogues and other compounds. The true share with any hit is near 3.2%.
EphB4 antag: EphB4-ephrin-B2 interaction antagonism; P54760; EphB4 LBD / TNYL-RAW-Alexa532 peptide, fluorescence polarization; inhibition, % at 7 µM; 97,000 compounds, 0.15% hits; AID 720;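 active = inhibition above the screen-wide mean inhibition plus 3 SD, cut at about 15% in these data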;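 also: 0% = DMSO wells and 100% = excess unlabeled TNYL-RAW peptide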
ERa SRC1 pot: enhances coactivator binding to human estrogen receptor alpha; P03372; coactivator binding (% of control), % at 25.6 µM; TR-FRET ERalpha-LBD/SRC-Cy5 coactivator binding, 2 h; 100 = basal binding, no effect; 86,000 compounds, 1.3% hits; in the data active = activity above about 200%;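 also: binding measured in presence of low estradiol as agonist stimulus; 0% = peptide alone without receptor and 100% = receptor with peptide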
Target sequence (P03372 whole entry, looked up, the tested form may be a part): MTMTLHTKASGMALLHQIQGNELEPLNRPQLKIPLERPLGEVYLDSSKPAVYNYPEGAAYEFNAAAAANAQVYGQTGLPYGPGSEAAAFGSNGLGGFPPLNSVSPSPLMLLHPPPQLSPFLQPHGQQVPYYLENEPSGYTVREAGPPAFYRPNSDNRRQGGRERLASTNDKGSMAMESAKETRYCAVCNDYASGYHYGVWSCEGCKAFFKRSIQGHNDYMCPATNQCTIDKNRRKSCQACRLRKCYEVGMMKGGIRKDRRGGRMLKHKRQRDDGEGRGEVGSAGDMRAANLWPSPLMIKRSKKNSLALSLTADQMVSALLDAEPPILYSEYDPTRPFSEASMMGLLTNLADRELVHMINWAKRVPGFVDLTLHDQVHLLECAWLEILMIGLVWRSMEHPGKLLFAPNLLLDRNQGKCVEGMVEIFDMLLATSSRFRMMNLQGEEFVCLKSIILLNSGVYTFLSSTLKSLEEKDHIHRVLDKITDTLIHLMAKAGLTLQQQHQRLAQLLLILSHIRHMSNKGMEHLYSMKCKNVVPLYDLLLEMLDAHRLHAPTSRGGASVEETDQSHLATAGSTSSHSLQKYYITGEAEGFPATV
ERa SRC1 inh: blocks coactivator binding to human estrogen receptor alpha | P03372 | TR-FRET ER-alpha LBD / SRC-1 peptide, estradiol-bound | inhibition, % at 25.6 µM | 86,000 compounds, 1.7% hits | AID 629; in the data active = inhibition above about 50%;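 also: 0% = receptor plus peptide control and 100% = peptide only without receptor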
Calb biofilm kill: kills Candida albicans biofilms. C. albicans biofilm + clotrimazole, Alamar Blue. inhibition, % at 6 µM. 85,000 compounds, 0.14% hits;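 active = inhibition above 20%; inactive = inhibition below 20%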;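 also: preformed 24 hr biofilms exposed to compound for 48 hr; 0% = biofilm without compound and 100% = blank killed by clotrimazole plus chlorhexidine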
MT1-MMP txn act: activates MT1-MMP transcription | HT1080 MT1-MMP promoter luciferase reporter, luminescence, overnight; active compounds read high | activation factor at 10 µM | 86,000 compounds, 0.16% hits | AID 750;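 active = activation factor of at least 2 for MT1-MMP transcription at 10 µM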
ERb SRC1 inh: ER-beta (human) coactivator binding inhibition | TR-FRET ER-beta LBD / SRC1-Cy5 peptide binding; receptor agonist-loaded with 1 µM estradiol | inhibition, % at 25.6 µM | 86,000 compounds, 1.3% hits | AID 633;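 active = compounds whose percent inhibition of the receptor-coactivator binding signal exceeds about 50% in the single-dose screen, limit read from the data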;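 also: 0% = receptor plus peptide wells without compound and 100% = peptide-only wells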
Active calls of the source: *; · = no result shown; + = active, no number; [ ] = remark or other dose.

SMILES	EphB4 antag	ERa SRC1 pot	ERa SRC1 inh	Calb biofilm kill	MT1-MMP txn act	ERb SRC1 inh
CCC(C)NC(=O)CSc1nc2ccsc2c(=O)n1-c1ccc(OC)cc1 (stereo not drawn)	-5	98	-1	6	1.2	8
Cc1c(C(=O)OCC2CCCO2)[nH]c2c1C(=O)CC(c1ccco1)C2 (stereo not drawn)	0	65	54*	-3	0.7	50*[fluorescence artefact?]
CC1CN(Cc2cc(=O)[nH]c(C(C)C)n2)CC(C)O1 (stereo not drawn)	-2	·	·	·	·	·
C#CCn1c(=NC(=O)c2ccc(Br)s2)sc2cccc(OC)c21	2	333*[fluorescence artefact?]	57*[fluorescence artefact?]	3	·	43
Cc1cc(C(F)(F)F)c2c(N)c(C(=O)Nc3cc(C)on3)sc2n1	-2	214*[fluorescence artefact?]	2	3	1.6	20
CCOC(=O)c1sc(NC(=S)NC(=O)c2ccccc2Cl)c(C(=O)OCC)c1C	-6	·	·	·	·	·
Cc1nn(-c2ccccc2)c2sc(C(=O)c3c(N)n(C)c(=O)n(C)c3=O)cc12	·	550*	-11	4	1	13
COc1ccc(-c2nc3oc4cc(OC)ccc4c(=O)c3c(=O)n2Cc2ccco2)cc1	-7	86	42	9	1.1	23
COc1ccc(-c2coc3c(CN4CCCCC4)c(O)c(CN4CCCCC4)c(O)c3c2=O)cc1	·	79	67*[fluorescence artefact?]	9	1.2	35
COC(=O)c1ccc(C(NC(=O)OCc2ccccc2)/C(C)=C/[C@@H](C)C(=O)NCc2cccnc2)cc1 (stereo partly drawn)	·	·	·	·	1.8	·
Cc1cc(OCC(=O)NCCN2CCOCC2)cc(C)c1Br	-3	97	-4	6	1	-12
Cc1cc(C(=O)O)c(C)n1-c1ccccc1	6	·	·	·	·	·
O=C(c1ccc(-c2nnc(Nc3cccc(Cl)c3)c3ccccc23)cc1)N1C[C@H]2C[C@H](C1)c1cccc(=O)n1C2	1	95	-1	11	1	-8
O=C(NCc1ccco1)c1cccc2ccccc12	6	60	-1	-1	1	-5
O=C(COC(=O)CN1C(=O)c2ccccc2C1=O)Nc1ncc(Cl)cc1Cl	1	54	60*[fluorescence artefact?]	7	1.1	56*
Cc1ccc(C(=O)O)cc1-c1ccc(/C=C2/NC(=O)N(c3ccccc3)C2=O)o1	14	11	80*[fluorescence artefact?]	-1	1	81*[fluorescence artefact?]
CCc1noc2c1/C(=N\O)CC(c1ccccc1)C2 (stereo not drawn)	6	88	17	3	0.9	-2
Cc1nc(-c2cccc(NS(=O)(=O)c3ccc4ccccc4c3)c2)cs1	4	66	10	4	1.2	8
Cn1cc(SCC(=O)Nc2ccc3c(c2)OCCO3)c2ccccc21	-4	89	-3	5	·	4
Cc1cc(NC(=O)CSc2ccc3nnc(-c4cccs4)n3n2)no1	2	73	12	-5	·	20
CSc1nc(N(CCO)CCO)c2sc3nc(-c4ccco4)c4c(c3c2n1)CCC4	·	52	81*[fluorescence artefact?]	8	1	83*[fluorescence artefact?]
CC(=O)Nc1ccc(OC(=O)CC2SC(=O)NC2=O)cc1 (stereo not drawn)	4	70	41	11	1.1	56*
CCN(CC)S(=O)(=O)c1ccc(NC(=O)C(OC)c2ccccc2)cc1 (stereo not drawn)	-2	124	-3	7	1	-7
O=C(Nc1ccc(N2CCOCC2)cc1)c1ccc2nc(-c3ccco3)c(-c3ccco3)nc2c1	6	42	80*[fluorescence artefact?]	-2	1.2	50*[fluorescence artefact?]
COc1ccc(-c2nnc3sc(CN4C(=O)c5ccccc5C4=O)nn23)cc1	·	227*	16	6	1.1	8
SMILES	EphB4 antag	ERa SRC1 pot	ERa SRC1 inh	Calb biofilm kill	MT1-MMP txn act	ERb SRC1 inh
Cc1ccc2c(c1)N(C(=O)c1ccco1)C(C)(C)c1ssc(=S)c1-2	-2	84	7	64*	1.1	-1
Cc1nnc(SCC(=O)NC(=O)NCc2ccco2)n1Cc1ccccc1	0	150	52*	5	1	33
Clc1cccc2sc(N3CCCC3)nc12	-8	·	·	·	1.5	·
CCn1ncc(Cl)c1C(=O)NC(C)c1ccccc1 (stereo not drawn)	3	100	10	1	1.1	-19
O=C(NCc1ccco1)c1cc2ccccc2c(=O)o1	5	67	57*	2	1.7	47
c1ccc(CSc2ncnc3c2oc2ccccc23)cc1	8	107	26	2	1.2	12
Cc1ccc(OCC(=O)Nc2ccc(N3CCCC3)cc2)cc1C	0	-2	99*[fluorescence artefact?]	4	1.1	82*[fluorescence artefact?]
COc1ccc(CC(=O)Nc2ccc(-c3nc4cc(C)ccc4o3)c(O)c2)cc1OC	-6	122	90*[fluorescence artefact?]	8	1.2	53*[fluorescence artefact?]
CCOC(=O)N1CCC(NC(=O)c2cnn3c(C(F)(F)F)cc(-c4cccc(OC)c4)nc23)CC1	·	183	72*[fluorescence artefact?]	8	1.1	51*[fluorescence artefact?]
Cn1nnnc1SCC(=O)N1CCN(c2cccc(Cl)c2)CC1	1	95	2	10	0.9	6
NC1=NC2(CCCCC2)n2c(nc3ccccc32)N1	2	36	52*[fluorescence artefact?]	-1	1.3	3
Cc1cccc(OCC(=O)Nc2cccc(-c3nnc(-c4ccccc4)o3)c2)c1C	-1	124	72*[fluorescence artefact?]	5	1	44
CCCn1c(SCC(=O)NC(=O)NCc2ccco2)n[nH]c1=O	-2	62	74*[fluorescence artefact?]	6	1.1	63*[fluorescence artefact?]
COc1ccc(-c2nsc(SCC(=O)Nc3cc(C)on3)n2)cc1	2	241*[fluorescence artefact?]	3	7	0.9	11
N#Cc1c(N2CCCCC2)nc(N2CCCCC2)c2c1CCN(Cc1ccccc1)C2	-1	·	·	·	1.2	·
CCc1ccccc1NC(=O)c1cc(C2CC2)on1	·	88	5	11	1.2	8
N=C1C(c2nc3ccccc3[nH]2)=C(O)CN1c1ccccc1	1	124	0	1	1.5	0
COc1cccc2[nH]c3c(N4CCN(Cc5ccc6c(c5)OCO6)CC4)ncnc3c12	0	95	4	-11	1.1	3
CCOC(=O)CSc1nnc([C@@H](NC(=O)OC(C)(C)C)C(C)C)o1	3	104	2	·	1.1	-1
Cc1ccc(C)c(N2CCN(c3cc(C)nc4nnnn34)CC2)c1	·	130	20	6	1.2	1
COc1cccc(C2=NOC(C(=O)NC(C)C)C2)c1 (stereo not drawn)	11	104	-3	4	1.3	-7
COc1cc(CCC(=O)OCC(=O)Nc2nc(C)c(Cl)cc2Cl)cc(OC)c1OC	2	·	·	·	·	·
C=CCn1c(N)cc(=O)nc1SCC(=O)Nc1ccc2ccccc2c1	-5	101	-3	10	1.1	-7
Cc1cc(C)c(S(=O)(=O)N2CCC(C(=O)NCc3ccc(Cl)cc3Cl)CC2)c(C)c1	5	91	-4	69*	1	-1
O=C(CSc1nnc(-c2cccnc2)n1-c1ccccc1)Nc1ccc2c(c1)OCO2	-7	115	-6	-1	1.1	57*
CCN(CC)C(=O)Oc1ccc(NC(C)=O)cc1	5	97	3	5	1.1	-3
C=CCn1c(SCC(=O)NC(=O)NCc2ccco2)nc2sc(CC)cc2c1=O	·	47	74*	5	1.2	65*
Cc1cc(NC(=O)CSc2nc(-c3ccc(F)cc3)cs2)no1	-5	111	-4	5	1.2	-3
O=C1N=C(c2ccccc2)S/C1=C\c1cccs1	-8	112	57*[fluorescence artefact?]	0	1.3	23
